ELG1 repair inh = qHTS screen for small molecules that inhibit ELG1-dependent DNA repair in human embryonic kidney (HEK293T) cells expressing luciferase-tagged ELG1; HEK293T ELG1-luciferase reporter, luminescence, 16 h; DNA damage induced by 5-fluorouridine; Potency, µM (series often up to 46.1 µM), inactives show at the top dose activity change, negative = inhibition, hits mostly inhibitors; 330,000 compounds, 2.3% hits; note: potency is the fitted concentration of half-maximal effect; nearly all actives have a fitted effect of over 55% in size
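Cells (2,000 per well) received 5-fluorouridine plus test compound or DMSO and were incubated 16 hr at 37 °C, 5% CO2. Luciferase activity was read by luminescence 30 min after ONE-Glo addition; signal suppression marked inhibition of damage-induced ELG1 function.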
IL-1B inflam inh = qHTS for Inhibitors of Inflammasome Signaling: IL-1-beta AlphaLISA Primary Screen. THP-1 LPS/ATP IL-1B secretion, AlphaLISA, 16 h; hits give low values. activity change, % at 57.5 µM. 360,000 compounds, 4.7% hits; in the data active = activity change below about -50%; inconclusive = mostly about -30% to -49%
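Secreted IL-1B measured by AlphaLISA bead assay after 16 h compound exposure of THP-1 cells; compounds (final up to 57.5 uM) added 1 h before LPS (250 ng/mL) and ATP (1.25 mM) stimulation; lower signal means less secretion.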
VP16 counter = VP16 counterscreen qHTS for inhibitors of ROR gamma transcriptional activity | Drosophila S2 Gal4-VP16 UAS-luciferase, luminescence, 20 h | Potency, µM (series often up to 53.6 µM), inactives show at the top dose activity, negative = inhibition, usual class: inhibitors | 310,000 compounds, 3.5% hits;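 note: Gal4-VP16 expression switched on by copper sulfate through the metallothionein promoter; potency is the fitted concentration of half-maximal effect; nearly all actives have a fitted effect of over 50% in size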
DT40 TDP1 no CPT = qHTS for Inhibitors of human tyrosyl-DNA phosphodiesterase 1 (TDP1): qHTS in cells in absence of CPT | DT40 Tdp1-/- hTDP1 cells, no CPT, ATP luminescence, 48 h | Potency, µM (doses to about 46.2 µM), without a hit: top-dose activity change, negative = growth inhibition, most hits filed as inhibitors | 420,000 compounds, 15% hits; note: potency is the fitted concentration of half-maximal effect; nearly all actives have a fitted effect of over 55% in size
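A cellular qHTS used chicken DT40 cells lacking endogenous Tdp1 but carrying stably transfected human TDP1. Compounds were applied without camptothecin, and cell growth kinetics were judged by ATP-dependent luminescence after ≥48 hr.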
RORgamma inh = qHTS for inhibitors of ROR gamma transcriptional activity; Drosophila S2 Gal4-RORgamma UAS-luciferase reporter, 20 h; Potency, µM (highest dose often 53.6 µM), inactives show at the top dose activity change, negative = inhibition, usual class: inhibitors; 310,000 compounds, 5.4% hits; AID 2551, 2010; note: potency is the fitted concentration of half-maximal effect; nearly all actives have a fitted effect of over 60% in size
Target sequence (P51450 whole entry, looked up, the tested form may be a part): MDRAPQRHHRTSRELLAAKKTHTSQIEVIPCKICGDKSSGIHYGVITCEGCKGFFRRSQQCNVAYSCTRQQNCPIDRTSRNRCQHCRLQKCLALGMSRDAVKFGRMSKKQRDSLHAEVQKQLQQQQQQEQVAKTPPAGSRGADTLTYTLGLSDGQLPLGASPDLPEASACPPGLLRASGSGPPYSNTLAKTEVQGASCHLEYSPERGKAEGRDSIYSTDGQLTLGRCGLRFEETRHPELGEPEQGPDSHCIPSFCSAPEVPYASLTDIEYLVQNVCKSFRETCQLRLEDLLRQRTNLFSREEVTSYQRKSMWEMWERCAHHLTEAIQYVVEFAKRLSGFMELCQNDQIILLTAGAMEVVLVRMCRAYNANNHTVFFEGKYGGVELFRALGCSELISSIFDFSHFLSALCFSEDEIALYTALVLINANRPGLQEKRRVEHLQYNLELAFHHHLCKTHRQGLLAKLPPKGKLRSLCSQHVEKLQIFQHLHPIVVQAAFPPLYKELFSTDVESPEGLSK
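Luminescence from a UAS-regulated Photinus luciferase reporter in stably transfected Drosophila Schneider cells is measured; decreased signal marks ROR gamma inhibition. Fusion expression is induced by 700 uM copper sulfate for 20 hr.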
TDP1 cell CPT = qHTS for Inhibitors of human tyrosyl-DNA phosphodiesterase 1 (TDP1): qHTS in cells in presence of CPT; chicken DT40 Tdp1-/-;hTDP1 cells + 20 nM CPT, ATP luminescence, 48 h; Potency, µM (doses to about 46.2 µM), for inactives: at the top dose activity change, negative = growth inhibition, usual class: inhibitors; 420,000 compounds, 12% hits; note: potency is the fitted concentration of half-maximal effect; nearly all actives have a fitted effect of over 55% in size
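Chicken DT40 Tdp1-/- cells stably complemented with human TDP1 were seeded at 400 cells/well in medium containing 20 nM camptothecin, exposed to pin-transferred compounds, and grown at 37 °C for at least 48 hr. Viability was read as ATP luminescence.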
Numbers without * were called inactive; ? = inconclusive; · = no result given; [ ] = dose if it differs, or a comment. Sampled rows, rich in hits. Any-hit rate of the full collection: about 21%. Unless noted, calls come from the whole dose curve; as a rule, active = well fitted curve in the direction sought with a large enough effect; inconclusive = small, poorly fitted or top-dose-only effect, or another doubt; inactive = no such curve, though single readings can be large; an effect the other way counts as inactive or inconclusive. % is set by controls: 0 for no effect and ±100 for the full control effect.

SMILES	ELG1 repair inh	IL-1B inflam inh	VP16 counter	DT40 TDP1 no CPT	RORgamma inh	TDP1 cell CPT
Cc1ccc(N=Cc2c(C)[nH]n(-c3ccccc3)c2=O)nc1	?	25	3%	?	0%	-9%
COc1cccc(C(=O)Nc2ccc3nc(N4CCOCC4)cc(C)c3c2)c1	?	22	-3%	21µM*	4%	16µM*
COc1ccc(N2CCN(C(=O)c3cccc(-n4c(C)nc5cccnc54)c3)CC2)cc1	·	·	·	23µM*	·	16µM*
O=C(COc1ccccc1-c1ccccc1)N/N=C/c1ccccn1	?	55	?	23µM*	?	23µM*
CCOc1cc(C(=O)NC(=S)Nc2nc(C)cc(C)n2)cc(OCC)c1OCC	?	57	?	5%	11µM*	-5%
COc1ccc(NS(=O)(=O)c2cc(OC)ccc2OC)cc1	·	21	·	?	·	-20%
CCOc1ccc2[nH]c(=O)c(CN(CCN3CCCC3)C(=S)Nc3ccccc3OC)cc2c1	-4%	-62*	-4%	-19%	2%	-29%
c1ccc(-c2ccc(OCCCNC3CCCC3)cc2)cc1	-2%	·	0%	?	-7%	15µM*
CCOc1ccccc1NC(=O)C(=O)CC(=O)c1cccc(OC)c1	-20%	18	7.9µM*	?	3.5µM*	?
O=C(Nc1ccnn1C1CCN(C(=O)c2cccnc2)CC1)c1cccc(F)c1	·	28	·	-2%	·	12%
CCOC(=O)N1CCC(NC(=O)CCc2nc(-c3ccc(C)cc3)no2)CC1	13µM*	17	-10%	?	20%	?
CN(C)N1C(=O)c2c(Cl)c(Cl)c(Cl)c(Cl)c2C1=O	·	?	·	-16%	·	-15%
COc1ccc(-c2cn3cc(C(=O)NN)ccc3n2)cc1	?	-2	10µM*	?	?	?
Cc1cc(C)c2c(c1)[C@@H]1C=CC[C@@H]1[C@H](c1ccc(S(=O)(=O)N3CCOCC3)cc1)N2	3%	-17	?	18µM*	-1%	16µM*
O=C(CC1CCCCC1)Nc1ccccc1-c1ccccc1	-1%	-4	-5%	21µM*	1%	?
O=C(C1COc2ccccc2O1)N1CCN(Cc2ccc(Br)cc2F)CC1 (centres undefined)	-14%	-63*	-22%	?	?	?
Cc1nnc(N/N=C/c2cccc(C(F)(F)F)c2)n1N	-5%	29	?	-5%	-38%	-22%
O=C(Nc1ccccc1)c1ccc(S(=O)(=O)N2CCOCC2)cc1	5%	-24	14%	-15%	37%	-2%
CC(=O)C1=C(c2ccccc2)NC(=O)NC1c1ccc(O)c(O)c1 (centres undefined)	-1%	19	3%	-9%	3%	2%
COc1ccc(/C=N/Nc2cc(N3CCOCC3)ncn2)c(OC)c1	?	-29	-2%	-21%	-2%	4%
COc1ccc(-c2cc(C(F)(F)F)n3nc(C(=O)Nc4cccc(Cl)c4Cl)cc3n2)cc1OC	·	·	·	-3%	·	-5%
CCC(CC)NC(=O)c1cccc(Oc2ccccc2)c1	-21%	-11	7%	?	22%	-12%
COc1ccc(C)cc1NC(=O)C1CCCN(c2ncnc3onc(C)c23)C1 (centres undefined)	·	·	·	16µM*	·	?
CCn1c(C(c2ccccc2)c2ccccc2)n[nH]c1=S	-1%	6	?	?	?	-15%
COc1cc(N2C(=O)NC3CC2(C)Oc2ccccc23)cc(OC)c1OC (centres undefined)	-15%	23	-2%	8%	8%	16%
SMILES	ELG1 repair inh	IL-1B inflam inh	VP16 counter	DT40 TDP1 no CPT	RORgamma inh	TDP1 cell CPT
CC1CN(C(=O)c2ccccc2OCc2ccc(Cl)cc2Cl)CC(C)O1 (centres undefined)	-16%	-3	·	3.7µM*	·	16µM*
O=c1c2ccccc2n2c(-c3ccccc3O)nnc2n1Cc1ccc(F)cc1	·	·	·	-11%	·	-5%
Cn1ncc2c(N3CCN(c4cccc(Cl)c4)CC3)ncnc21	·	·	·	5.8µM*	·	?
Cc1cc(NCCN2CCOCC2)c2ccc3ccccc3c2n1	13%	-82*	-7%	?	12%	?
CC(=NNc1nc2ccccc2s1)c1ncccn1	·	0	·	0.021µM*	·	-76%
O=C(Cc1ccc2ccccc2c1)NO	·	·	·	-9%	·	4%
Cc1ccc(CC(=O)NCc2nc(-c3ccccc3)no2)cc1	·	·	·	-20%	·	1%
CN1CCN(c2ccc(NC(=O)COc3ccccc3[N+](=O)[O-])cc2)CC1	-8%	4	-6%	?	1%	-2%
CC1CCN(c2ccc(-c3cccc(NC(=O)C(F)(F)F)c3)nn2)CC1	?	?	2.8µM*	?	?	?
COc1ccc(-c2cc(C(=O)N3CCOCC3)no2)cc1	?	-2	?	-10%	10µM*	5%
CC(C)c1ccc(NC(=O)CN2C(=O)COc3ccc(S(=O)(=O)N4CCCCC4)cc32)cc1	·	·	·	23µM*	·	?
NC[C@@H]1O[C@H](O[C@@H]2[C@H](O[C@@H]3O[C@H](CO)[C@@H](O)[C@@H]3O)[C@@H](O)[C@@H](N)C[C@H]2N)[C@@H](N)[C@H](O)[C@@H]1O	·	·	-1%[17 µM]	·	7%[2.98 µM]	·
CCC1(CC)SCCNC1=O	·	5	·	-15%	·	-10%
CCOC(=O)C1CCN(c2nc3ccccc3nc2C(C#N)C(=O)OC(C)COC)CC1 (centres undefined)	?	-2	-3%	18µM*	-25%	21µM*
CCN(c1ccccc1)S(=O)(=O)c1ccc(C(=O)N(CCCN(C)C)c2nc3c(C)cccc3s2)cc1	14%	-71*	?	?	?	?
CCOC(=O)C(C(C)=O)c1c(Br)c(O)c(O)c2c(C(=O)c3ccc(C)cc3)coc12 (centres undefined)	4.6µM*	-27	16µM*	2.6µM*	13µM*	2.9µM*
